Where “and” joins values, the source holds several entries; their conditions need not be identical. Equal entries are not always repeated. More than one record can exist for a structure, and the calls need not agree. Calls of active or inactive are those of the source. The calls were made as follows: active = hit-call score of the fitted dose curve at least 0.9, where 1 is the maximum; inactive = score below 0.9.
Target: Transcription factor E2F1 (Homo sapiens) (UniProt Q01094)
Assay: ATG_E2F_CIS: Attagene CIS-FACTORIAL HepG2 Assay for human E2F Transcription Factor 1 (AID 2282935)
Settings: HepG2 Attagene cis-reporter, E2F reporter RNA transcripts; actives raise or lower the signal
Method: ATG_CIS is a cell-based, multiplexed-readout assay that uses HepG2, a human liver cell line, with measurements taken at 24 hours after chemical dosing in a 24-well plate.ATG_E2F_CIS is one of 52 assay component(s) measured or calculated from the ATG_CIS assay. It is designed to make measurements of mRNA induction, a form of inducible reporter, as detected with fluorescence intensity signals by Reverse transcription polymerase chain reaction (RT-PCR) and Capillary electrophoresis technology.Data from the assay component ATG_E2F_CIS was analyzed into 1 assay endpoint. This assay endpoint, ATG_E2F_CIS, was analyzed with bidirectional fitting relative to DMSO as the negative control and baseline of activity. Using a type of inducible reporter, measures of mRNA for gain or loss-of-signal activity can be used to understand the reporter gene at the transcription factor-level as they relate to the gene E2F1. Furthermore, this assay endpoint can be referred to as a primary readout, because this assay has produced multiple assay endpoints where this one serves a reporter gene function. To generalize the intended target to other relatable targets, this assay endpoint is annotated to the dna binding intended target family, where the subfamily is E2F transcription factor.
Human liver HepG2 cells are transiently transfected with multiple reporter transcription units (MRTUs) in 6-well plates using FuGene 6 reagent (Roche; 3 ml FuGene/1 mg DNA). The MRTU constructs are regulated by a cis-regulating element (promoter). […] A major difference between the CIS and TRANS system is that in CIS activities of endogenous TFs are measured, whereas the TRANS assay evaluates changes in activities of exogenous, chimeric NR-Gal4 proteins. […] At the end of 24 hour incubation, total RNA was isolated using TriZol reagent (Invitrogen). The isolated RNA is then reverse-transcribed using oligo(dT) primer and Mo-MLV reverse transcriptase (Invitrogen) with DNAse I (Ambion) treatment for 30 min. The one-tenth of the produced cDNA was amplified by PCR using Taq DNA polymerase (Invitrogen) and two reporter sequence-specific primers. The PCR products were fluorescently labeled by primer extension with 6-arboxyfluorescein (6-FAM) 5'-labeled reporter sequence-specific primer (2 min at 95 C, 20 s at 68 C and 10 min at 72 C) and these products were digested with 5U of HpaI (New England Biolabs) for 2h at 37 C. The fragments were purified using Qiaquick PCR columns (Qiagen), analyzed on an ABI 3130xL genetic analyzer (Applied Biosystems) with peak positions identified by using a set of X-rhodamine (ROX)-labeled MapMarker1000 molecular weight standards (BioVentures). The raw capillary electrophoresis data was processed using Attagraph software (Attagene).

Chain of Transcription factor E2F1 (Homo sapiens) (Q01094 whole entry, looked up): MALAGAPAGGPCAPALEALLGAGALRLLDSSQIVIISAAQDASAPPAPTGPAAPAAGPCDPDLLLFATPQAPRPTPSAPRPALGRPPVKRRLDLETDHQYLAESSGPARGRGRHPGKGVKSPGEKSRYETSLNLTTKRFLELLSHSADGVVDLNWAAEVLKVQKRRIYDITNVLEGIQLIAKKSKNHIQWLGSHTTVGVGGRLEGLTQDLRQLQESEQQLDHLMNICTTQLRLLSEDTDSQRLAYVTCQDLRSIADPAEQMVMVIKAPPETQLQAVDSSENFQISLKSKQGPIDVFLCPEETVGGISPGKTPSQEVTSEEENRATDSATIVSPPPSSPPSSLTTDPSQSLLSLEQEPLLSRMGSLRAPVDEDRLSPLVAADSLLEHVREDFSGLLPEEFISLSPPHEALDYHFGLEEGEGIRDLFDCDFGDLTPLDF

For `CCC(C)Nc1c([N+](=O)[O-])cc(C(C)(C)C)cc1[N+](=O)[O-]` (stereo not given), which outcome is on record?
Its outcome is “inactive”.

For `CNC(=O)CSP(=S)(OC)OC`, which outcome is on record?
Its outcome is “inactive”.

`CN1CSC(=S)N(C)C1` was tested. Which outcome did it give?
Its outcome is “inactive”.

For `O=C(O)COc1ccc(Cl)cc1Cl`, which outcome is on record?
Its outcome is “inactive”.

`CC1(C)C(C=C(Cl)Cl)C1C(=O)OC(C#N)c1ccc(F)c(Oc2ccccc2)c1` (stereo not given) was tested. Which outcome did it give?
Its outcome is “inactive”.

Which outcome does the source give for `CCC(C)(C)C(=O)OC1=C(c2ccc(Cl)cc2Cl)C(=O)OC12CCCCC2` here?
The outcome was “inactive”.

How did the outcome turn out when `CCCN(CCOc1c(Cl)cc(Cl)cc1Cl)C(=O)n1ccnc1` was run?
The outcome was “inactive”.

Which outcome does the source give for `O=S(=O)(O)C(F)(F)C(F)(F)C(F)(F)C(F)(F)C(F)(F)C(F)(F)C(F)(F)C(F)(F)F` here?
The outcome was “inactive”.

What about the AC50 of the same compound?
Its AC50 is 128 µM (active) and 48.9 µM (active).

With `COP(=O)(OC)OC=C(Cl)Cl` as the compound, how does the outcome read?
The outcome was “inactive”.

Which outcome does the source give for `Oc1ccc(Cl)cc1Cc1ccccc1` here?
Its outcome is “inactive”.

`COC(=O)c1ccccc1CS(=O)(=O)NC(=O)Nc1nc(OC)cc(OC)n1` was tested. Which outcome did it give?
The outcome was “inactive”.

Which outcome does the source give for `O=C(O)CCCOc1ccc(Cl)cc1Cl` here?
The outcome was “inactive”.

With `COP(=S)(OC)Oc1ccc(SC)c(C)c1` as the compound, how does the outcome read?
The outcome was “inactive”.

For `CNC(=O)Oc1ccccc1OC(C)C`, which outcome is on record?
Its outcome is “inactive”.

With `CC[C@H](C)[C@H]1O[C@]2(C=C[C@@H]1C)C[C@@H]1C[C@@H](C/C=C(\C)[C@@H](O[C@H]3C[C@H](OC)[C@@H](O[C@H]4C[C@H](OC)[C@@H](O)[C@H](C)O4)[C@H](C)O3)[C@@H](C)/C=C/C=C3\CO[C@@H]4[C@H](O)C(C)=C[C@@H](C(=O)O1)[C@]34O)O2` (tested in a mixture with another compound) as the compound, how does the outcome read?
Its outcome is “inactive”.

How did the AC50 turn out when `C[C@H]1[C@H](c2ccc(Cl)cc2)SC(=O)N1C(=O)NC1CCCCC1` was run?
The AC50 was 20.9 µM (active).

How did the outcome turn out when `ClC1C(Cl)C(Cl)C(Cl)C(Cl)C1Cl` (stereo not given) was run?
Its outcome is “inactive”.

With `CC(C)N(C(=O)COc1nnc(C(F)(F)F)s1)c1ccc(F)cc1` as the compound, how does the outcome read?
The outcome was “inactive”.

With `CCC(C)(NC(=O)c1cc(Cl)c(C)c(Cl)c1)C(=O)CCl` (stereo not given) as the compound, how does the outcome read?
Its outcome is “inactive”.

How did the outcome turn out when `CNC(=O)/C=C(\C)OP(=O)(OC)OC` was run?
Its outcome is “inactive”.

Which outcome does the source give for `OCCOc1ccccc1` here?
The outcome was “inactive”.

For `Cc1cc(C)nc(NC(=O)NS(=O)(=O)c2ccccc2C(=O)OC2COC2)n1`, which outcome is on record?
Its outcome is “inactive”.

`CCN(CC)C(=O)SCc1ccc(Cl)cc1` was tested. Which outcome did it give?
Its outcome is “inactive”.

For `N#Cc1c(Cl)c(Cl)c(Cl)c(C#N)c1Cl`, which outcome is on record?
The outcome was “inactive”.

How did the outcome turn out when `COc1cc(OC)nc(NC(=O)NS(=O)(=O)c2cc(NC=O)ccc2C(=O)N(C)C)n1` was run?
Its outcome is “inactive”.

`COC(=O)c1ccccc1S(=O)(=O)NC(=O)N(C)c1nc(C)nc(OC)n1` was tested. Which outcome did it give?
The outcome was “inactive”.

How did the outcome turn out when `O=[N+]([O-])c1c(Cl)c(Cl)c(Cl)c(Cl)c1Cl` was run?
The outcome was “inactive”.

Which outcome does the source give for `O=C(O)C(F)(F)C(F)(F)C(F)(F)C(F)(F)C(F)(F)C(F)(F)C(F)(F)F` here?
Its outcome is “inactive”.

Which outcome does the source give for `COP(=S)(OC)Oc1ccc([N+](=O)[O-])cc1` here?
The outcome was “inactive”.

For `O=C(Nc1ccccc1)Nc1cnns1`, which outcome is on record?
Its outcome is “inactive”.

For `CCOC1Oc2ccc(OS(C)(=O)=O)cc2C1(C)C` (stereo not given), which outcome is on record?
The outcome was “inactive”.

For `CCCN(CCC)c1c([N+](=O)[O-])cc(C(F)(F)F)cc1[N+](=O)[O-]`, which outcome is on record?
Its outcome is “inactive”.

For `N#CN`, which outcome is on record?
Its outcome is “inactive”.

How did the outcome turn out when `CCS(=O)(=O)c1cccnc1S(=O)(=O)NC(=O)Nc1nc(OC)cc(OC)n1` was run?
Its outcome is “inactive”.

For `CCc1ccc(C(=O)NN(C(=O)c2cc(C)cc(C)c2)C(C)(C)C)cc1`, which outcome is on record?
The outcome was “inactive”.

For `Cc1[nH]c(=O)n(C(C)(C)C)c(=O)c1Cl`, which outcome is on record?
The outcome was “inactive”.

For `[2H]C1([2H])[n+]2ccccc2-c2cccc[n+]2C1([2H])[2H]`, which AC50 is on record?
The AC50 was 90.7 µM (active).

For `O=C(NC(=O)c1c(F)cccc1F)Nc1ccc(OC(F)(F)C(F)OC(F)(F)F)c(Cl)c1` (stereo not given), which outcome is on record?
Its outcome is “inactive”.

How did the outcome turn out when `COC(=O)c1ccccc1S(=O)(=O)NC(=O)Nc1nc(C)nc(OC)n1` was run?
The outcome was “inactive”.

From PubChem BioAssay (EPA / NIEHS)
